Assay results published in PubChem BioAssay (NCATS).
Inconclusive results are not listed. Entries that show only a call come without a potency. The source made the active and inactive calls. Calls follow the shape of the dose curve; as a rule, active = well fitted inhibition curve with a large enough effect; inconclusive = small, poorly fitted or top-dose-only effect; inactive = no such curve, though single readings can be large or run the other way.

experiment: Primary qHTS for small molecule stabilizers of the endoplasmic reticulum resident proteome: Secreted ER Calcium Modulated Protein (SERCaMP) assay (AID 1508630); details: SH-SY5Y GLuc-SERCaMP (Gaussia luciferase released on ER calcium loss) secretion, thapsigargin, luminescence; series mostly up to 38.4 µM
Source text: Assay Provider: Brandon K. Harvey Ph.D.
National Institute on Drug Abuse, National Institutes of Health, Baltimore, MD
Endoplasmic reticulum (ER) dysregulation is associated with human pathologies including neurodegenerative, cardiovascular, muscular, and diabetic conditions. Maintenance of ER calcium is critical for functions of the ER and its depletion can lead to loss of ER resident proteins, in a process termed exodosis. Therapeutic compounds capable of attenuating the redistribution of ER proteins under pathological conditions may slow or stop disease progression. To identify such compounds, we performed a quantitative high-throughput screen (qHTS) using the SERCaMP assay, which monitors secretion of ER resident proteins triggered by calcium depletion.
SERCaMP was initially developed as a reporter of ER calcium homeostasis using a Gaussia luciferase with a modified signal peptide and carboxy-terminus (GLuc-SERCaMP), modifications that confer secretion of the reporter in response to ER calcium depletion (Henderson et al., 2014). The assay was used to screen 9,501 compounds, including a collection of drugs approved by the FDA (US), EMA (EU), NHI (Japan), and HC (Canada) regulatory agencies (Huang et al., 2011). Since the SERCaMP reporter reflects the exodosis phenomenon (Trychta et al., 2018a), compounds identified in the screen have the potential to prevent exodosis by different mechanisms such as stabilizing ER calcium or augmenting ERS retrieval.
1. Henderson, M.J., Wires, E.S., Trychta, K.A., Richie, C.T., and Harvey, B.K. (2014). SERCaMP: a carboxy-terminal protein modification that enables monitoring of ER calcium homeostasis. Mol Biol Cell 25, 2828-2839.
2. Huang, R., Southall, N., Wang, Y., Yasgar, A., Shinn, P., Jadhav, A., Nguyen, D.T., and Austin, C.P. (2011). The NCGC pharmaceutical collection: a comprehensive resource of clinically approved drugs enabling repurposing and chemical genomics. Sci Transl Med 3, 80ps16.
3. Trychta, K.A., Back, S., Henderson, M.J., and Harvey, B.K. (2018a). KDEL Receptors Are Differentially Regulated to Maintain the ER Proteome under Calcium Deficiency. Cell Rep 25, 1829-1840 e1826.
SEQUENCE No. (1, 2, 3, etc.); […] (e.g., Cells, Incubation, Reagent, etc.); VALUE and DESCRIPTION.
1; Reagent; 5 uL; 1000 SH-SY5Y cells per wells
3; Compound; 23 nL; Control inhibitor / compound library
5; Reagent; 100 nM; Thapsigargin
7; Reagent; 1 uL; 0.5x coelenterazine
8; Detection; Luminescence; ViewLux imaging system
NOTES (numbers refer to sequence above)
1; SH-SY5Y human neuroblastoma cells stably expressing GLuc-SERCaMP (SH-SY5Y-GLuc-ASARTDL) cells were seeded in 1,536 well white tissue culture treated plates (Corning, Cat# 7464) in DMEM-high glucose-sodium pyruvate (ThermoFisher Scientific, Cat #10569) supplemented with 10% bovine growth serum (Hyclone), 10 U/ml penicillin (Gibco), 10 ug/ml streptomycin (Gibco), and 20 mM HEPES.
2; Assay plates were incubated for 5 hour at 37C in a humidified incubator containing 5% CO2.
3; qHTS libraries (23 nl, final concentrations of 1.53 uM, 7.67 uM, 38.3 uM) or controls (neutral control: DMSO, positive control: dantrolene) were added using a Kalypsis pin-tool Robotic System equipped with 1536 pinheads.
4; Cells were then incubated for 16 hours at 37C, 5% CO2.
5; Thapsigargin was added at 100 nM to deplete ER calcium stores.
6; Cells were incubated for 4 hour (37 °C, 5% CO2)
7; Gaussia luciferase in the medium was measured by adding 1 ul of 0.5x coelenterazine (final concentration 0.07x) prepared in Gaussia Luciferase Glow Assay Buffer (Pierce), without addition of the Cell Lysis Buffer Reagent.
8; Luminescence was measured using a ViewLux […] CCD imaging system (Perkin Elmer) equipped with clear filters. […] The same controls were also used for the calculation of the Z' factor, a measure of assay quality control, as previously described (Zhang et al., 1999). […]
Potency is read from the fitted curve at half-maximal effect.

| SMILES | Potency |
| --- | --- |
| COc1cc(CCN)cc(OC)c1OC | inactive |
| COP(=S)(OC)Oc1cc(Cl)c(Cl)cc1Cl | inactive |
| C[C@](O)(CS(=O)(=O)c1ccc(F)cc1)C(=O)Nc1ccc(C#N)c(C(F)(F)F)c1 | inactive |
| O=C(CCCN1CCC2(CC1)C(=O)NCN2c1ccccc1)c1ccc(F)cc1 | 1000 nM (active) |
| COc1cccc([C@@]2(O)CCCC[C@@H]2CN(C)C)c1 | inactive |
| O=c1c(C2CC(c3ccc(-c4ccc(Br)cc4)cc3)Cc3ccccc32)c(O)sc2ccccc12 (stereo not given) | inactive |
| COP(=S)(OC)Oc1ccc(SC)c(C)c1 | inactive |
| C[C@]12CCC(=O)C=C1CC[C@@H]1[C@@H]2CC[C@]2(C)C(=O)CC[C@@H]12 | inactive |
| C#C[C@]1(O)CC[C@H]2[C@@H]3CCC4=CC(=O)CC[C@]4(C)[C@H]3CC[C@@]21C | inactive |
| CN1C(=O)CCS(=O)(=O)C1c1ccc(Cl)cc1 (stereo not given) | inactive |
| O=C(N/N=C/c1ccc([N+](=O)[O-])o1)c1cc([N+](=O)[O-])cc([N+](=O)[O-])c1O | inactive |
| ClCCN1CCCC1 | inactive |
| CC(NC(C)(C)C)C(=O)c1cccc(Cl)c1 (stereo not given) | inactive |
| CC(C(=O)c1ccccc1)N(C)C (stereo not given) | inactive |
| CC(Cc1ccccc1)N(C)Cc1ccco1 (stereo not given) | inactive |
| O=C(Nc1ccc(Br)cc1)c1cc(Br)cc(Br)c1O | inactive |
| O=C(O)CCCc1ccc(N(CCCl)CCCl)cc1 | inactive |
| CCN[C@@H](C)Cc1cccc(C(F)(F)F)c1 | inactive |
| Nc1nc(N)nc(NC2CC2)n1 | inactive |
| Nc1ccccc1 | inactive |

| SMILES | Potency |
| --- | --- |
| O=P1(N(CCCl)CCCl)NCCCO1 (stereo not given) | inactive |
| O=c1[nH]oc2c1CCNC2 | inactive |
| C[C@]12CCC(=O)C=C1CC[C@@H]1[C@@H]2CC[C@@]2(C)[C@H]1CC[C@]2(C)O | inactive |
| CCN[C@H](C)Cc1cccc(C(F)(F)F)c1 | inactive |
| COC(=O)C(Cl)C(=O)OC | inactive |
| C[C@]12Cc3cn[nH]c3C[C@@H]1CC[C@@H]1[C@@H]2CC[C@@]2(C)[C@H]1CC[C@]2(C)O | inactive |
| COc1cccc2c1C(=O)c1c(O)c3c(c(O)c1C2=O)C[C@@](O)(C(=O)CO)CC3OC1CC(N2CCOC(OC)C2)C(O)C(C)O1 (stereo not given in full) | inactive |
| CCC(C)C(C)(COC(N)=O)COC(N)=O (stereo not given) | inactive |
| CN(C)CCc1c[nH]c2cccc(OP(=O)(O)O)c12 | inactive |
| CC1(C)C(C=C(Cl)Cl)C1C(=O)OC(C#N)c1cccc(Oc2ccccc2)c1 (stereo not given) | inactive |
| CC(C)=CC1C(C(=O)OCN2C(=O)C3=C(CCCC3)C2=O)C1(C)C (stereo not given) | inactive |
| CCN(CC)CCc1c[nH]c2ccccc12 | inactive |
| CCOC(=O)CC(SP(=S)(OC)OC)C(=O)OCC (stereo not given) | inactive |
| O=C1CN=C(c2ccccc2)c2cc([N+](=O)[O-])ccc2N1 | inactive |
| CC(C)(C)NCC(O)c1cc(Cl)c(N)c(C(F)(F)F)c1 (stereo not given) | inactive |
| CCC(C)(C)c1ccc(O)cc1 | inactive |
| O=c1[nH]c2ccccc2n1C1CCNCC1 | inactive |
| CCc1cc2c(s1)-n1c(C)nnc1CN=C2c1ccccc1Cl | inactive |
| COc1ccc2c(c1OC)C(=O)O[C@H]2[C@@H]1c2cc3c(cc2CCN1C)OCO3 | inactive |
| CCCCCCC(=O)CCCCCC/C=C/C[C@@H](O)[C@H](O)[C@@](N)(CO)C(=O)O | inactive |
